# Test results taken from article PMC7862700, “An all-to-all approach to the identification of sequence-specific readers for epigenetic DNA modifications on cytosine”.
# How the values were obtained:
# Assay in all cases: DAPPL (digital affinity profiling via proximity ligation, sequencing); 10 mM Tris-HCl pH 7.5, 50 mM NaCl, 1 mM DTT, 4% glycerol, room temperature, 30 min; GST-TFs on glutathione beads, 16-mer random dsDNA library, 0.1% formaldehyde crosslink after washing; high values mean tight binding
# [1] = target: T1, FLI1 (Homo sapiens, UniProt Q01543 1-452); conditions: protein: recombinant; tags: N-terminal GST; dsDNA, one strand shown
# T1 sequence: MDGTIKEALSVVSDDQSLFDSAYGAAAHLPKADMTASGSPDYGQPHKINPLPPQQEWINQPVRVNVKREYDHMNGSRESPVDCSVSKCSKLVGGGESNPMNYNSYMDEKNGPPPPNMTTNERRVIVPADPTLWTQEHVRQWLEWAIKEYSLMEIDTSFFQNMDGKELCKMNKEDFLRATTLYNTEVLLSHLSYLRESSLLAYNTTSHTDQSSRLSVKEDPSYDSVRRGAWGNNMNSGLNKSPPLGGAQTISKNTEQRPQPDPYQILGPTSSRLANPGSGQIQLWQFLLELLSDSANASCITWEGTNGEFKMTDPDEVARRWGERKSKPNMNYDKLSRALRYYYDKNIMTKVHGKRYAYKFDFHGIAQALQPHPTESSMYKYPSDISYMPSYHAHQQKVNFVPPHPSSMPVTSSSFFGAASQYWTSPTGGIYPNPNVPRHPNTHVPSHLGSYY
# How it was run: (§1)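 Binding signal is defined as a hexamer's read frequency for one factor over its frequency for the tag-only sample. To obtain reads, GST-fused human transcription factors were expressed in yeast, captured on glutathione beads, barcoded with DNA and pooled with that sample. Pools met 200 nmole of a 16-mer random double-stranded DNA library in Tris/NaCl/DTT/glycerol buffer for 30 min at room temperature before washing, 0.1% formaldehyde crosslinking, proximity ligation (BsaI/T4 ligase, 1 h, 37 °C), PCR and Illumina NextSeq500 sequencing.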
# [2] = target: T2, ELK1 (Homo sapiens, UniProt P19419 1-428); conditions: protein: recombinant; tags: N-terminal GST; dsDNA, one strand shown
# T2 sequence: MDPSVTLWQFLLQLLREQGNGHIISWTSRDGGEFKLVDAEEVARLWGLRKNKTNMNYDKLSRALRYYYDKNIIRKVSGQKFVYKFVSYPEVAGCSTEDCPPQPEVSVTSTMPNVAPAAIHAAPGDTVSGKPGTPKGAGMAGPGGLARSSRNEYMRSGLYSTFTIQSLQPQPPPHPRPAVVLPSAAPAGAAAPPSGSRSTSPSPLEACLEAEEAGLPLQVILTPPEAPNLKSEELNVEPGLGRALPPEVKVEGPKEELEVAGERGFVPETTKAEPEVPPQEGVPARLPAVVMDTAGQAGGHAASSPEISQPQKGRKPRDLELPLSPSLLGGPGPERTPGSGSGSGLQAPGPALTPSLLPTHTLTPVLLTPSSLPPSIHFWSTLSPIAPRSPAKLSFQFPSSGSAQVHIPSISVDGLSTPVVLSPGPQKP
# How it was run: as §1
# [3] = target: T3, GABPA (Homo sapiens, UniProt Q06546 1-454); conditions: protein: recombinant; tags: N-terminal GST; dsDNA, one strand shown
# T3 sequence: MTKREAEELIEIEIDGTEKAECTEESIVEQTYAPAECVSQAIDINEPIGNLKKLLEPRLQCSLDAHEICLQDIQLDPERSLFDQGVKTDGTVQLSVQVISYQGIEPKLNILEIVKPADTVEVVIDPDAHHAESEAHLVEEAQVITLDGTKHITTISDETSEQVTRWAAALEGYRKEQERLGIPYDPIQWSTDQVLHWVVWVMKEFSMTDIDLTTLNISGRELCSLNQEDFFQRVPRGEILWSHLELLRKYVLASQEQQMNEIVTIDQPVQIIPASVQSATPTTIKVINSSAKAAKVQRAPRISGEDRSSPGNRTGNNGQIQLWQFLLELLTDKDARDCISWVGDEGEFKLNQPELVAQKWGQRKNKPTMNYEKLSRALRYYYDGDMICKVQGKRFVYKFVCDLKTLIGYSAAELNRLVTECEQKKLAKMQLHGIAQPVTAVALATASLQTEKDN
# How it was run: as §1
# [4] = target: T4, ERG (Homo sapiens, UniProt P11308 1-479); conditions: protein: recombinant; tags: N-terminal GST; dsDNA, one strand shown
# T4 sequence: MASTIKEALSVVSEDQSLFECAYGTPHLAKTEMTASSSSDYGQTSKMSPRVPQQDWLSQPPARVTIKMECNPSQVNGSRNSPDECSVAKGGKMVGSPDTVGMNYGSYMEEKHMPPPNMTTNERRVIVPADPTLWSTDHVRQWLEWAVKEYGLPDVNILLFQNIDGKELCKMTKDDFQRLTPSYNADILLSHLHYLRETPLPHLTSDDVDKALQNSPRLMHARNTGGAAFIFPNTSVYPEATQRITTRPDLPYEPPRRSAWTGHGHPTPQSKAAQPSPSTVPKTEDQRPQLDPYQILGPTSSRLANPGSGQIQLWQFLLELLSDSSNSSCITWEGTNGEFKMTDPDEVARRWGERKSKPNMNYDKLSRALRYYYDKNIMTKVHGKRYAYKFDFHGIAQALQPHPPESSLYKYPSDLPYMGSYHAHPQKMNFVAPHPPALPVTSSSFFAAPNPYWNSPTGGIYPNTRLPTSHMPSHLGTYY
# How it was run: as §1
# [5] = target: ELF1 (Homo sapiens, UniProt P32519 1-619); conditions: protein: recombinant; tags: N-terminal GST; dsDNA, one strand shown
# How it was run: as §1
# [6] = target: T5, EHF (Homo sapiens, UniProt Q9NZC4 1-300); conditions: protein: recombinant; tags: N-terminal GST; dsDNA, one strand shown
# T5 sequence: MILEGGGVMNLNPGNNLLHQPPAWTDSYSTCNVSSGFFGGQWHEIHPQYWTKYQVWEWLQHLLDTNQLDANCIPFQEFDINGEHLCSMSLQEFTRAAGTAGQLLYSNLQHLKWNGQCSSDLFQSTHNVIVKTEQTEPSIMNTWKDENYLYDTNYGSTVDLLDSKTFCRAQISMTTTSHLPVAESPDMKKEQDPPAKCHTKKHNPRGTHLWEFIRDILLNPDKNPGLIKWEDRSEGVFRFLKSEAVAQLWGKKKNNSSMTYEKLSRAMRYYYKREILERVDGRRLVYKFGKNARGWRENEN
# How it was run: as §1
# [7] = target: SPI1 (Homo sapiens, UniProt P17947 1-270); conditions: protein: recombinant; tags: N-terminal GST; dsDNA, one strand shown
# How it was run: as §1
# [8] = target: SPIB (Homo sapiens, UniProt Q01892 1-262); conditions: protein: recombinant; tags: N-terminal GST; dsDNA, one strand shown
# How it was run: as §1
# [9] = target: T6, ELK3 (Homo sapiens, UniProt P41970 1-407); conditions: protein: recombinant; tags: N-terminal GST; dsDNA, one strand shown
# T6 sequence: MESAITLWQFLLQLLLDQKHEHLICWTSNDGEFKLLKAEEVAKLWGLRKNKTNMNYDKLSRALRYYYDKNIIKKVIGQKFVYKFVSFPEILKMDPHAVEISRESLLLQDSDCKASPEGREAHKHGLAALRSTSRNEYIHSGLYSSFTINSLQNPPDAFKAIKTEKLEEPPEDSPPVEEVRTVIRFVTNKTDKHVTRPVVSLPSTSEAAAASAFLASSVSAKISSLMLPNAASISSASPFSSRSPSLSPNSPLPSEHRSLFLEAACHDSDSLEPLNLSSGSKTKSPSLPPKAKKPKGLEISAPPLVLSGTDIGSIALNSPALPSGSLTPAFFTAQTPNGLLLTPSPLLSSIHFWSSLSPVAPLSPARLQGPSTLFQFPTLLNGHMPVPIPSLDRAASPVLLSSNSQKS
# How it was run: as §1
# [10] = target: T7, FEV (Homo sapiens, UniProt Q99581 1-238); conditions: protein: recombinant; tags: N-terminal GST; dsDNA, one strand shown
# T7 sequence: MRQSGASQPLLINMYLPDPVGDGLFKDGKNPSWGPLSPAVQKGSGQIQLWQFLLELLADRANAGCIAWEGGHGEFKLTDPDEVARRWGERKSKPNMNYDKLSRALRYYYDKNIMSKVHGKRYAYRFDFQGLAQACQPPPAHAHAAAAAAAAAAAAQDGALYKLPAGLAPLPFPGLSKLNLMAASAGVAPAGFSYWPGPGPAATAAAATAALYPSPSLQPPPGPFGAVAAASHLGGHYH
# How it was run: as §1
# [11] = target: ETV5 (Homo sapiens, UniProt P41161 1-510); conditions: protein: recombinant; tags: N-terminal GST; dsDNA, one strand shown
# How it was run: as §1
# [12] = target: HSF1 (Homo sapiens, UniProt Q00613 1-529); conditions: protein: recombinant; tags: N-terminal GST; chain copies: 3; dsDNA, one strand shown
# How it was run: as §1
# [13] = target: T8, SPIC (Homo sapiens, UniProt Q8N5J4 1-248); conditions: protein: recombinant; tags: N-terminal GST; dsDNA, one strand shown
# T8 sequence: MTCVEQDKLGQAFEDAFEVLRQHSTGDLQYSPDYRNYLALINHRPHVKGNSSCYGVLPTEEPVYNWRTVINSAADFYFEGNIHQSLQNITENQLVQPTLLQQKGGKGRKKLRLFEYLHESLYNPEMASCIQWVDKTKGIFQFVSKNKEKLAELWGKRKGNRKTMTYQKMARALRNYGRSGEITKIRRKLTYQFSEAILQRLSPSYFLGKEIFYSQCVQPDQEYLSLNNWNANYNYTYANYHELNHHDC
# How it was run: as §1
# [14] = target: ELF4 (Homo sapiens, UniProt Q99607 1-663); conditions: protein: recombinant; tags: N-terminal GST; dsDNA, one strand shown
# How it was run: as §1
# [15] = target: T9, ELK4 (Homo sapiens, UniProt P28324-2 1-405); conditions: protein: recombinant; tags: N-terminal GST; dsDNA, one strand shown
# T9 sequence: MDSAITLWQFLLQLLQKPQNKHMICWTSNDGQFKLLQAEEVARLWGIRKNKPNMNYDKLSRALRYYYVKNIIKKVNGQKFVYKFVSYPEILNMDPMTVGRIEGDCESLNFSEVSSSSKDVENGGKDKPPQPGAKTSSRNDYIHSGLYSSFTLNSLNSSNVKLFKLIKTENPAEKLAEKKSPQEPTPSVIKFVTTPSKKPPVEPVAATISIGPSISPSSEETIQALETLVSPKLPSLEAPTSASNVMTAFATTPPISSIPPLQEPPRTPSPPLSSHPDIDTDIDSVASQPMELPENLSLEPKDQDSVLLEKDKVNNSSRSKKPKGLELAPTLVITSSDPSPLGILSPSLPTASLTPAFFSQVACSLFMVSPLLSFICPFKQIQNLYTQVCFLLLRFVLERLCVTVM
# How it was run: as §1
# [16] = target: T10, ETV2 (Homo sapiens, UniProt O00321 1-342); conditions: protein: recombinant; tags: N-terminal GST; dsDNA, one strand shown
# T10 sequence: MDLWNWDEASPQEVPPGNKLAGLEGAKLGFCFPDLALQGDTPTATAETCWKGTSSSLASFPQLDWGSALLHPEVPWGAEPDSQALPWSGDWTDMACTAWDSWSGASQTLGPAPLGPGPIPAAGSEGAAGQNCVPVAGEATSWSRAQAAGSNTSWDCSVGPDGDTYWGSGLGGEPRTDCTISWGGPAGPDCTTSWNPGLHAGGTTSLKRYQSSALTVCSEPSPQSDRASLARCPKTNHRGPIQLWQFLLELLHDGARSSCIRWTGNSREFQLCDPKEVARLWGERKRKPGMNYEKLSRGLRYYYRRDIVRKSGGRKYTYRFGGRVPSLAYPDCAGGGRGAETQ
# How it was run: as §1
# [17] = target: T11, ELF3 (Homo sapiens, UniProt P78545 1-371); conditions: protein: recombinant; tags: N-terminal GST; dsDNA, one strand shown
# T11 sequence: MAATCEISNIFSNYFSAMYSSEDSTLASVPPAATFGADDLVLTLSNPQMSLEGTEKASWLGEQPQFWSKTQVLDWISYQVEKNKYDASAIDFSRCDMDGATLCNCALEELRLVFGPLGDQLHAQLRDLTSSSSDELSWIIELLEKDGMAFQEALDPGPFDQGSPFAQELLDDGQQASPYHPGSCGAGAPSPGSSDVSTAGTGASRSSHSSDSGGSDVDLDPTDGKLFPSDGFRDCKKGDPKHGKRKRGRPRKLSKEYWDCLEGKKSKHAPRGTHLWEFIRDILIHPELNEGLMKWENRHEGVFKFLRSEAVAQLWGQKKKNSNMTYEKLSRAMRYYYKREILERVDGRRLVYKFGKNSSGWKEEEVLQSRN
# How it was run: as §1
# [18] = target: CRX (Homo sapiens, UniProt O43186 1-299); conditions: protein: recombinant; tags: N-terminal GST; dsDNA, one strand shown
# How it was run: as §1
# [19] = target: ETV1 (Homo sapiens, UniProt P50549 1-477); conditions: protein: recombinant; tags: N-terminal GST; dsDNA, one strand shown
# How it was run: as §1
# Sequence of CRX (O43186 whole entry): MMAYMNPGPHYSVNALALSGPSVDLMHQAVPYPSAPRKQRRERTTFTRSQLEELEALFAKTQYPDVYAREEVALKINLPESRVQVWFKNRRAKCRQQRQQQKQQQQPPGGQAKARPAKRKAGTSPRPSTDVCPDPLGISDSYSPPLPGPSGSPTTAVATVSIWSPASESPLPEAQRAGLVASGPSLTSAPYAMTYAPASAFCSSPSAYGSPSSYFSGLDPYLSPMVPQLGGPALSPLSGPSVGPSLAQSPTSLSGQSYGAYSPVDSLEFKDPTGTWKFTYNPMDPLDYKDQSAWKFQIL
# Sequence of SPIB (Q01892 whole entry): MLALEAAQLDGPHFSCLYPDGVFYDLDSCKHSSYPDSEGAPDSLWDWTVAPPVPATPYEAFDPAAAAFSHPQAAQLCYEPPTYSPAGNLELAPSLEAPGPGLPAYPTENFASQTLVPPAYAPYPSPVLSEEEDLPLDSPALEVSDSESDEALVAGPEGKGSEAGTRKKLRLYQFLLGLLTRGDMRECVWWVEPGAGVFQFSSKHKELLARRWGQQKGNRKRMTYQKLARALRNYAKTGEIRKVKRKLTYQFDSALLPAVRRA
# Sequence of ETV1 (P50549 whole entry): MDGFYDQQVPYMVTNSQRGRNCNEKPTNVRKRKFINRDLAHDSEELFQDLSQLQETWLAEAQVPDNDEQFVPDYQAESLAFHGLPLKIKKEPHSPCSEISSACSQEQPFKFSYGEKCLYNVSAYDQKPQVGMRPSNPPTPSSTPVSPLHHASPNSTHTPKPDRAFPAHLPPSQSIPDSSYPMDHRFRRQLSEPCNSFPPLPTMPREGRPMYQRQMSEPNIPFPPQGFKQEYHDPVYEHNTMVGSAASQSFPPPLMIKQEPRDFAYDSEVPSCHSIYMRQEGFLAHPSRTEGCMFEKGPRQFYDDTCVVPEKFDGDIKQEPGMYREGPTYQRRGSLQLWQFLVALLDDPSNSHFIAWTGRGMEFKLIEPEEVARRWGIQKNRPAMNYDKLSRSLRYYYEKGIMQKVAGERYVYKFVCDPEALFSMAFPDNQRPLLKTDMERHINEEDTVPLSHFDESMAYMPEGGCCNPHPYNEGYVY
# Sequence of ETV5 (P41161 whole entry): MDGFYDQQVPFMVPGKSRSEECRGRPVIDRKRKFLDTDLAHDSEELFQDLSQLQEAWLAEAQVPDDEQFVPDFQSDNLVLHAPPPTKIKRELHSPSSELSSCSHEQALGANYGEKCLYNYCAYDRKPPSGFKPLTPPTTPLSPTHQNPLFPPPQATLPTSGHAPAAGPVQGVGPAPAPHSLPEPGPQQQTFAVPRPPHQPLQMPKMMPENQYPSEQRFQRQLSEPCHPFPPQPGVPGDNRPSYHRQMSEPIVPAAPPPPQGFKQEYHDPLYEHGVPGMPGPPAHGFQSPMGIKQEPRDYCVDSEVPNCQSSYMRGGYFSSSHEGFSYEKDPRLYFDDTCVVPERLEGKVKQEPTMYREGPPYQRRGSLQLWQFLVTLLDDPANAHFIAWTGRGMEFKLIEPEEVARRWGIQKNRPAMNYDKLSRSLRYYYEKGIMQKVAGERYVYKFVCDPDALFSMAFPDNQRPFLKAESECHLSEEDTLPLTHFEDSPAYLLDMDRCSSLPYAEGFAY
# Sequence of HSF1 (Q00613 whole entry): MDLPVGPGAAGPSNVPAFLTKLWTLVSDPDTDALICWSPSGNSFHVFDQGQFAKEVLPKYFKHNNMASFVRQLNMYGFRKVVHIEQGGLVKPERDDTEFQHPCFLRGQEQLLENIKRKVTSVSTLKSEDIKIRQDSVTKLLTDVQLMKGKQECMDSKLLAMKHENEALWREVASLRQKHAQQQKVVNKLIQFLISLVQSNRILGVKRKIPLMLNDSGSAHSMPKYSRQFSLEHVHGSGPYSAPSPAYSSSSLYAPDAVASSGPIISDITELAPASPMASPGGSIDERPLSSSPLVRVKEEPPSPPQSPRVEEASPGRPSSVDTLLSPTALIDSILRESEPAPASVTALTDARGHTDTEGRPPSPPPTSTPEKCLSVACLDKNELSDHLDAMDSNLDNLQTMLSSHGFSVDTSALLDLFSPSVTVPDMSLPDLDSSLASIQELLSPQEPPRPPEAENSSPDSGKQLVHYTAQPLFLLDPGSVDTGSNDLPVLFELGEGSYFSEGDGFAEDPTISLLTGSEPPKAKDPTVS
# Sequence of ELF4 (Q99607 whole entry): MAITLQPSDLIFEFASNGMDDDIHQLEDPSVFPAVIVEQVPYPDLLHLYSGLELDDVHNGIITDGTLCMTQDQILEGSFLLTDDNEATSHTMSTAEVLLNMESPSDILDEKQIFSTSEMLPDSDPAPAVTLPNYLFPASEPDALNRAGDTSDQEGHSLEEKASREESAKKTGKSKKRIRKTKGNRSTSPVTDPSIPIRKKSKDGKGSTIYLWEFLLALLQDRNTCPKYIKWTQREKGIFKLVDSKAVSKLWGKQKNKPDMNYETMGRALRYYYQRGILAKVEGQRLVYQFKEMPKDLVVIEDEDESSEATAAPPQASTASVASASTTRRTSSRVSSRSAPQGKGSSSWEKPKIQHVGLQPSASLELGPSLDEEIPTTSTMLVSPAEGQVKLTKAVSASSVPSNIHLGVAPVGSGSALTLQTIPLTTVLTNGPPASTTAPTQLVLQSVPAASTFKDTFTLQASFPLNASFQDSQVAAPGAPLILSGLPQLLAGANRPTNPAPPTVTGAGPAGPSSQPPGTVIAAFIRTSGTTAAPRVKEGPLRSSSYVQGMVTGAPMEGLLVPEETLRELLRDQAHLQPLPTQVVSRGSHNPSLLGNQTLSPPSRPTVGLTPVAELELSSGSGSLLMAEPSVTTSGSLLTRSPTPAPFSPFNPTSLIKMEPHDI
# Sequence of ELF1 (P32519 whole entry): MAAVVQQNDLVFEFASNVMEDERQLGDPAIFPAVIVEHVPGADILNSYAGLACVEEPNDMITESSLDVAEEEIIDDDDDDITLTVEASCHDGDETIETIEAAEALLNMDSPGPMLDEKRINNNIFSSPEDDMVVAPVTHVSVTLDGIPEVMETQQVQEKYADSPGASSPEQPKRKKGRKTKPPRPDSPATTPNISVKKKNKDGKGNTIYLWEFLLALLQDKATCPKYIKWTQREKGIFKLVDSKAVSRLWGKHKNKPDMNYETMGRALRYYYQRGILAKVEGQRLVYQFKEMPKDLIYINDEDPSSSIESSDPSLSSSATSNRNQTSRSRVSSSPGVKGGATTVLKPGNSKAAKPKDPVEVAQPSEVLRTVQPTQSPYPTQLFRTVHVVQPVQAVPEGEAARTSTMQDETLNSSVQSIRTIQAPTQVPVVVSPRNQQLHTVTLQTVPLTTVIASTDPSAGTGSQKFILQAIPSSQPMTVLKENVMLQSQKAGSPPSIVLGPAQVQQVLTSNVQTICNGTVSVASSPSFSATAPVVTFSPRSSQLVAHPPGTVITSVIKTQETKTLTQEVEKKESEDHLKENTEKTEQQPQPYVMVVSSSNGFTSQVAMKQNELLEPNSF
sequence,measurement,setting,value
TTCCCG,binding signal,[1],"1.8 fold enrichment (6-mer frequency, TF over GST control)"
same,binding signal,[2],"1.73 fold enrichment (6-mer frequency, TF over GST control)"
same,binding signal,[3],"1.93 fold enrichment (6-mer frequency, TF over GST control)"
same,binding signal,[4],"2.03 fold enrichment (6-mer frequency, TF over GST control)"
same,binding signal,[5],"1.82 fold enrichment (6-mer frequency, TF over GST control)"
same,binding signal,[6],"1.98 fold enrichment (6-mer frequency, TF over GST control)"
same,binding signal,[7],"2.02 fold enrichment (6-mer frequency, TF over GST control)"
same,binding signal,[8],"2.17 fold enrichment (6-mer frequency, TF over GST control)"
same,binding signal,[9],"1.78 fold enrichment (6-mer frequency, TF over GST control)"
same,binding signal,[10],"1.85 fold enrichment (6-mer frequency, TF over GST control)"
same,binding signal,[11],"2.08 fold enrichment (6-mer frequency, TF over GST control)"
same,binding signal,[12],"2.46 fold enrichment (6-mer frequency, TF over GST control)"
same,binding signal,[13],"1.91 fold enrichment (6-mer frequency, TF over GST control)"
same,binding signal,[14],"1.73 fold enrichment (6-mer frequency, TF over GST control)"
same,binding signal,[15],"1.69 fold enrichment (6-mer frequency, TF over GST control)"
same,binding signal,[16],"1.87 fold enrichment (6-mer frequency, TF over GST control)"
same,binding signal,[17],"1.64 fold enrichment (6-mer frequency, TF over GST control)"
same,binding signal,[18],"1.7 fold enrichment (6-mer frequency, TF over GST control)"
same,binding signal,[19],"1.88 fold enrichment (6-mer frequency, TF over GST control)"
